Test results reported in PubChem BioAssay AID1159580 (chemical genetic matrix, 2015).
Where “and” joins values, the source holds several entries; their conditions need not be identical. Identical values can stand only once. About 2,000 (36%) of roughly 5,500 compounds were called active. Another 18% or so got no clear call; they are omitted. Rule as the data show it: active = normalized growth mostly below about 0.91 (no sharp cut-off); inconclusive = no clear call, values can overlap the other calls; inactive = mostly above about 0.92. This is one part of the list.

Assay: chemical genetic growth profiling, strain panel (AID 1159580);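 also: tested at 20 µM; growth read once vehicle control cultures reached saturation at 30 °C; 1 = growth at the plate median or of vehicle wells; lower values mean less growth of the strain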
Conditions: S. cerevisiae deletion strains, growth OD

Measured: normalized growth

COc1cc2cc[n+]3cc4c(OC)c(OC)ccc4cc3c2cc1OC
inactive: locus YAL013W, strain DEP1, hits give low values 0.996 | locus YAL021C, strain ccr4, hits give low values 0.99 | locus YAL026C, strain drs2, hits give low values 0.97 | locus YAL030W, strain snc1, hits give low values 0.965 | locus YBL061C, strain skt5, hits give low values 0.971 | locus YBR009C, strain hhf1, hits give low values 0.984 | locus YBR021W, strain FUR4, hits give low values 1.03 | locus YBR023C, strain chs3, hits give low values 0.977 | locus YBR171W, strain sec66, hits give low values 0.975 | locus YBR229C, strain ROT2, hits give low values 0.99 | locus YBR231C, strain swc5, hits give low values 0.983 | locus YBR279W, strain paf1, hits give low values 0.982 | locus YCL011C, strain gbp2, hits give low values 0.963 | locus YCL016C, strain dcc1, hits give low values 0.976 | locus YCL029C, strain bik1, hits give low values 0.983 | locus YCL061C, strain MRC1, hits give low values 0.987 | locus YCL069W, strain vba3, hits give low values 0.981 | locus YCR088W, strain abp1, hits give low values 0.982 | locus YDL005C, strain med2, hits give low values 0.957 | locus YDL035C, strain GPR1, hits give low values 0.975 | locus YDL040C, strain nat1, hits give low values 0.985 | locus YDL074C, strain BRE1, hits give low values 0.977 | locus YDL101C, strain DUN1, hits give low values 0.98 | locus YDL134C, strain PPH21, hits give low values 0.985 | locus YDL192W, strain arf1, hits give low values 0.986 | locus YDR001C, strain nth1, hits give low values 0.964 | locus YDR069C, strain doa4, hits give low values 0.981 | locus YDR101C, strain arx1, hits give low values 0.978 | locus YDR137W, strain rgp1, hits give low values 0.977 | locus YDR150W, strain NUM1, hits give low values 0.954 | locus YDR159W, strain sac3, hits give low values 0.982 | locus YDR162C, strain NBP2, hits give low values 0.99 | locus YDR195W, strain ref2 0.949 | locus YDR297W, strain sur2, hits give low values 0.979 | locus YDR318W, strain mcm21, hits give low values 0.969 | locus YDR334W, strain swr1, hits give low values 0.944 | locus YDR335W, strain msn5, hits give low values 0.98 | locus YDR388W, hits give low values 0.989 | locus YDR392W, strain spt3, hits give low values 0.927 | locus YDR502C, strain sam2, hits give low values 0.98 | locus YEL003W, strain gim4, hits give low values 0.974 | locus YEL037C, strain rad23, hits give low values 0.967 | locus YEL061C, strain CIN8 (second series), hits give low values 0.976 | locus YEL061C, strain CIN8, hits give low values 0.996 | locus YER015W, strain faa2, hits give low values 0.971 | locus YER016W, strain bim1, hits give low values 0.974 | locus YER110C, hits give low values 0.962 | locus YER111C, strain swi4, hits give low values 0.972 | locus YER155C, strain BEM2 (second series), hits give low values 0.976 | locus YER155C, strain BEM2, hits give low values 1.01 | locus YER167W, strain BCK2, hits give low values 0.978 | locus YFR010W, strain ubp6, hits give low values 0.952 | locus YGL078C, strain dbp3, hits give low values 0.979 | locus YGL086W, strain mad1, hits give low values 0.975 | locus YGL167C, strain pmr1, hits give low values 0.973 | locus YGL173C, strain kem1, hits give low values 0.954 | locus YGL227W, strain vid30, hits give low values 0.973 | locus YGL240W, strain doc1, hits give low values 0.987 | locus YGL248W, strain PDE1, hits give low values 0.99 | locus YGL253W, strain hxk2, hits give low values 0.974 | locus YGR078C, strain PAC10, hits give low values 0.986 | locus YGR135W, strain pre9, hits give low values 1 | locus YGR229C, strain SMI1, hits give low values 1.01 | locus YGR252W, strain gcn5, hits give low values 0.93 | locus YHR013C, strain ard1, hits give low values 0.945 | locus YHR027C, strain rpn1, hits give low values 0.967 | locus YHR030C, strain SLT2, hits give low values 0.982 and 1.02 | locus YHR079C, strain IRE1 (second series), hits give low values 0.977 | locus YHR079C, strain IRE1, hits give low values 1.04 | locus YHR094C, strain hxt1, hits give low values 0.969 | locus YHR129C, strain ARP1, hits give low values 0.945 | locus YHR142W, strain chs7, hits give low values 0.932 | locus YHR200W, strain rpn10, hits give low values 0.965 | locus YIL066C, strain RNR3, hits give low values 0.974 | locus YIL073C, strain SPO22, hits give low values 0.875 | locus YIL125W, strain kgd1, hits give low values 0.965 | locus YIR030C, strain dcg1, hits give low values 0.98 | locus YJL092W, strain hpr5, hits give low values 0.978 | locus YJL095W, strain BCK1 (second series), hits give low values 0.993 | locus YJL095W, strain BCK1, hits give low values 0.994 and 0.984 | locus YJL115W, strain asf1, hits give low values 0.936 | locus YJL129C, strain trk1, hits give low values 0.94 | locus YJL134W, strain LCB3, hits give low values 0.973 | locus YJL154C, strain vps35, hits give low values 0.967 | locus YJL164C, strain tpk1, hits give low values 1 | locus YJL166W, strain qcr8, hits give low values 0.984 | locus YJL168C, strain set2, hits give low values 0.98 | locus YJL187C, strain SWE1 (second series), hits give low values 0.976 | locus YJL187C, strain SWE1, hits give low values 0.988 | locus YJR043C, strain POL32, hits give low values 0.96 | locus YJR066W, strain TOR1, hits give low values 0.976
